The values that follow come from PubChem BioAssay (Tox21).

Calls of active or inactive are those of the source. Where a call stands in place of a potency, no number is given. Calls come from the whole dose curve; as a rule, active = well fitted cell-killing curve with a large enough effect in the repeat runs; inconclusive = weak or mixed curves, or effect the other way; inactive = flat fitted curve, though single readings scatter.
Potency is the fitted concentration of half-maximal effect.

The nature of this assay: qHTS assay to identify small molecule HDAC inhibitors - cell viability counter screen (AID 1259365). Note: nearly all actives have a fitted effect of over 50% in size. Particulars: HCT-116 viability, CellTiter-Glo ATP luminescence, 2 h; series mostly up to 92.4 µM. An excerpt:
U.S. Tox21 Program National Center for Advancing Translational Sciences [NCATS] NIH Chemical Genomics Center [NCGC] U.S. Environmental Protection Agency [EPA] National Institutes of Environmental Health Sciences [NIEHS] National Toxicology Program [NTP] U.S. Food and Drug Administration [FDA] Tox21 Assay Overview: Histone deacetylases (HDACs) are a group of epigenetic enzymes that regulate gene expression by histone deacetylation. HDACs are capable of introducing epigenetic modifications and such aberrations contribute to the onset and progression of several human diseases, thus making HDACs a popular therapeutic target. For identifying endogenous class I/II HDAC inhibitors a homogenous, luminogenic HDAC I/II cell based assay was used to measure the relative activity of class I and II HDACs from cells. Wild type HCT-116 cells were used to screen Tox21 compound libraries for identifying class I/II HDAC inhibitors.
Tox21 Assay Protocol Summary: HCT-116 cells were dispensed at 1,500 per well in 5uL of culture medium into white solid bottom 1536-well plates (Greiner Bio-One, Monroe, NC) using a Multidrop Combi (Thermo Scientific, Waltham, MA) dispenser. The assay plates were incubated at 37 C and 5% CO2 for an overnight, and then 23nL of compounds dissolved in DMSO and positive control were transferred using a Pintool station (Wako, San Diego, CA). The assay plates were incubated at 37C and 5% CO2 for 2hr. After compound treatment, 4uL of CellTiter-Glo reagent (Promega Corporation, Madison, WI) was added to each well of the assay plates using Flying Reagent Dispenser (FRD, Aurora Discovery, San Diego, CA) and incubated the assay plates at room temperature for 30min. The luminescence signal was quantified using a ViewLux plate reader (Perkin Elmer, Shelton, CT).
In general terms: In qHTS, concentration-response curves come from the screen itself.
Consider `CN1C(=O)[C@@H](NC(=O)c2cc3ccccc3[nH]2)N=C(c2ccccc2)c2ccccc21`, for which the Potency result was “inactive”. To `[C-]1=CC=CC1.[Cl][Zr+2][Cl].c1cc[cH-]c1` belongs “inactive”.

`[Cl-].[Cl-].[Cl-].[Yb+3]`: the Potency entry is “inactive”. For the molecule `Cc1cnc2c(C(=O)O)c(Cl)ccc2c1`, the Potency result was “inactive”. In the case of `CC(=O)[O][Sn]([c]1ccccc1)([c]1ccccc1)[c]1ccccc1`, the Potency is 54.5 µM (active). `NC1CCC(CC2CCC(N)CC2)CC1` (stereo not given): the Potency entry was “inactive”. As for `CCNc1nc(NC(C)C(C)C)nc(SC)n1` (stereo not given), the Potency result was “inactive”. To `CCCCCCCc1ccc(O)cc1` belongs “inactive”; to `CCOP(=O)(OCC)Oc1cc(C)nc(C(C)C)n1`, “inactive”; to `FC(F)C(F)(F)OCC(Cn1cncn1)c1ccc(Cl)cc1Cl` (stereo not given), “inactive”. As to `BrCC(Br)(Br)Br`, the Potency result is “inactive”. For the molecule `CC1=C2C[C@H]3[C@@H](CC=C4C[C@@H](O)CC[C@@]43C)[C@@H]2CC[C@]12O[C@@H]1C[C@H](C)CN[C@H]1[C@H]2C`, the Potency entry is “inactive”. To `ClC1=C(Cl)[C@]2(Cl)[C@H]3[C@H]([C@@H]4C=C[C@H]3C4)[C@@]1(Cl)C2(Cl)Cl` belongs “inactive”; to `COP(=O)(OC)Oc1ccc([N+](=O)[O-])cc1`, “inactive”. For `Cc1ccccc1OP(=O)(Oc1ccccc1C)Oc1ccccc1C` the value was “inactive”; for `CC(=O)[O-].CC(=O)[O-].O.O.O.[Pb+2]`, “inactive”; for `CSC(C)(C)/C=N/O`, “inactive”. For the molecule `CCC1COC(Cn2cncn2)(c2ccc(Cl)cc2Cl)O1` (stereo not given), the Potency result is “inactive”.

On to `Brc1cccc(-c2ccccc2)c1`, for which the Potency entry was “inactive”. For `CCC1(CC)C(=O)N=C(O)NC1=O`, the Potency entry is “inactive”. `S=C=Nc1ccccc1`: the Potency result was “inactive”. For `CN1CCc2cc3c(cc2C1O)OCO3` (stereo not given) the value was “inactive”. On to `C[C@@H]1CC2=CC(=O)CC[C@@H]2[C@H]2CC[C@@]3(C)[C@@H](CC[C@]3(C)O)[C@@H]21`, for which the Potency entry was “inactive”. Consider `C#CCC1=C(C)C(OC(=O)C2C(C=C(C)C)C2(C)C)CC1=O` (stereo not given), for which the Potency result is “inactive”. As for `COc1ccc2c3c1O[C@H]1[C@H](O)CC[C@H]4[C@@H](C2)N(C)CC[C@@]341`, the Potency entry was “inactive”. For `O=Cc1ccccc1` the value was “inactive”; for `O=C(N[C@H]1N=C(c2ccccc2F)c2cccc3c2N(CC3)C1=O)c1cc2ccccc2[nH]1`, “inactive”; for `CCNS(=O)(=O)C(F)(F)C(F)(F)C(F)(F)C(F)(F)C(F)(F)C(F)(F)C(F)(F)C(F)(F)F`, “inactive”. Take `c1ccc(Nc2ccc(Nc3ccccc3)cc2)cc1`: the Potency entry is “inactive”. For `CCN(CC)CCc1c[nH]c2ccccc12` the value was “inactive”. To `CC(=O)[O][Pb]([c]1ccccc1)([c]1ccccc1)[c]1ccccc1` belongs 61.1 µM (active); to `COC(=O)c1cc(Oc2ccc(Cl)cc2Cl)ccc1[N+](=O)[O-]`, “inactive”; to `CCN(CC)Cc1nccn1-c1ccc([N+](=O)[O-])cc1C(=O)c1ccccc1Cl`, “inactive”. On to `Cc1cccc(Cc2cnc[nH]2)c1C`, for which the Potency entry was “inactive”. For `COP(=S)(OC)Oc1nc(Cl)c(Cl)cc1Cl` the value was “inactive”. Consider `CCCCC(CC)COC(=O)c1ccccc1C(=O)OCC(CC)CCCC` (stereo not given), for which the Potency entry is “inactive”. To `COc1ccc2c(c1OC)C(=O)O[C@@H]2[C@H]1c2cc3c(cc2CCN1C)OCO3` belongs “inactive”; to `CN(C)C(=S)SSC(=S)N(C)C`, “inactive”. For the molecule `O=C(CCCCl)c1ccc(F)cc1`, the Potency entry was “inactive”. Consider `O=[N+]([O-])c1cccc2cccc([N+](=O)[O-])c12`, for which the Potency entry is “inactive”.
